Inconclusive results are not listed. A number with no mark means an inactive call. The source made the active and inactive calls. Calls follow the shape of the dose curve; as a rule, active = well fitted cell-killing curve with a large enough effect; inconclusive = small, poorly fitted or top-dose-only effect; inactive = no such curve, though single readings can be large or run the other way.
Test: qHTS of pediatric cancer cell lines to identify multiple opportunities for drug repurposing: Primary screen for SK-N-MC cells (AID 1347093)
Conditions: SK-N-MC viability, CellTiter-Glo luminescence, 48 h; series mostly up to 46 µM; activity change, negative = cytotoxic: at the top concentration
From the text: Drug repurposing or repositioning has been offered as a strategy for drug development in oncology programs. This approach has special potential for childhood cancers and other rare or orphan diseases, where the expected return on new drug development has been a disincentive to pharmaceuticals.
In this project we exploit the poly-pharmacology of drugs to discover new indications via phenotypic screening of a panel of 19 well-characterized cell lines derived from solid tumors seen in children and adolescents. The goal is to identify approved drugs with previously unrecognized anticancer properties that has the potential to reveal new mechanisms and biological processes involved in carcinogenesis or drug resistance. We employed a titration-based paradigm (quantitative high-throughput screening or qHTS), where all compounds were tested at multiple concentrations for their effect on cell viability. Concentration-response curves (CRCs) were derived directly from the primary screen, and both potency and efficacy values were used to identify compounds with robust bioactivity profiles. We screened the NIH Chemical Genomics Center (NCGC) Pharmaceutical Collection (NPC) and Mechanism Interrogation Plate (MIPE) small molecule collections of approved and investigational compounds against these cell lines; and measured metabolically active cells after 48 hours of compound treatment as a proxy for cell viability.
Assay Submitter: Nathalia J. Martinez, National Center for Advancing Translational Sciences, National Institutes of Health, Rockville, MD, USA; email: natalia.martinez@nih.gov
[1] Shen, M et al. Quantitative high-throughput phenotypic screening of pediatric cancer cell lines identifies multiple opportunities for drug repurposing. Oncotarget 2017 Dec 19;9(4):4758-4772. PMID 29435139.
The cells were obtained from University of North Carolina (UNC), Pediatric Preclinical Testing Program (PPT), and Coriell Institute (CI).
qHTS cell viability assay:
Cells were assayed in growth media at a density of 500-1,000 cells/well. Five microliters of cells were dispensed into 1,536-well, white, solid-bottom, TC-treated plates (Greiner Bio One) using a multidrop dispenser and incubated at 37 degrees C, 5% CO2, under a humidified atmosphere for 5 hours. Twenty-three nanoliters of compounds and controls (neutral control DMSO or positive control bortezomib at final concentration of 2.3 µM) were subsequently transferred by Kalypsys pintool. For primary screens, the MIPE collection was tested at 11-point dilutions (final concentrations range from 0.78 nM to 46 µM) and the NPC collection at 8-point dilutions (final concentrations range from 0.59nM to 46 µM). Compounds tested in follow-up screens were assayed at 11-point dilutions. Cells were incubated for 48 hours, followed by addition of 3 uL of CellTiter-Glo (Promega). After a 15 min incubation at room temperature, samples were analyzed for luminescence intensity using a ViewLux High-throughput CCD imager equipped with clear filters.
With `N#CCC(=O)NN` the “activity change, negative = cytotoxic” value was -6.81%. For `COc1ccc2c(c1)c1c3n2CCN(C)C3=NCC1`, the “activity change, negative = cytotoxic” value was -0.802%. For `O=C(Nc1cccc(C2=NCCN2)c1)Nc1cccc(C2=NCCN2)c1`, the “activity change, negative = cytotoxic” value was 23.7% [at 16.1 µM]. In the case of `O=c1[nH]c(=O)n([C@H]2C[C@H](O)[C@@H](CO)O2)cc1F`, the Potency is reported as 6.68 µM (active). For `CCCCCCCCCCCCCCCC(=O)O`, the “activity change, negative = cytotoxic” value was -28.6%. For `CCOC(=O)Nc1ccc2c(c1)N(C(=O)CCN1CCOCC1)c1ccccc1S2`, the “activity change, negative = cytotoxic” value was -28%. For `CC(=O)Nc1ccc(OC(=O)c2ccccc2OC(C)=O)cc1`, the “activity change, negative = cytotoxic” value was -24.3%. In the case of `CN(C)CCOC(c1ccc(Cl)cc1)c1ccccn1` (stereo not given), the “activity change, negative = cytotoxic” value is reported as -5.11%. With `CCc1cc(Cl)c(OC)c(C(=O)NC[C@@H]2CCCN2CC)c1O` the “activity change, negative = cytotoxic” value was -28.5%. In the case of `CC(=O)Nc1ncc([N+](=O)[O-])s1`, the “activity change, negative = cytotoxic” value is reported as 58.3%. For `CCC(C(=O)OCCOCCN(CC)CC)c1ccccc1` (stereo not given), the “activity change, negative = cytotoxic” value was -28.8%. In the case of `NC(=S)N/N=C/c1cccnc1`, the “activity change, negative = cytotoxic” value is reported as -5.65%. With `CN1CCC(OC(c2ccccc2)c2ccccc2)CC1` the “activity change, negative = cytotoxic” value was -0.0856%. For `COc1cc(C(=S)N2CCOCC2)ccc1O`, the “activity change, negative = cytotoxic” value was 29.4%. For `Oc1ccccc1C=NCc1ccccc1`, the “activity change, negative = cytotoxic” value was -13.8%. For `O=C(O)CCc1nc2ccccc2[nH]1`, the “activity change, negative = cytotoxic” value was -9.42%. In the case of `CCCCCCCCCCCCCCCCO`, the “activity change, negative = cytotoxic” value is reported as -14.7%. In the case of `COc1ccc(C(=O)c2ccccc2)c(O)c1`, the “activity change, negative = cytotoxic” value is reported as -31.8%. For `COc1ccc(C(Cl)=C(c2ccc(OC)cc2)c2ccc(OC)cc2)cc1`, the “activity change, negative = cytotoxic” value was -34.5%. For `NCCNc1cccc2ccccc12`, the “activity change, negative = cytotoxic” value was -24.6%. For `O=C(Oc1cccc2cccnc12)c1ccccc1`, the Potency was 9.44 µM (active). With `CC(=O)NC(=O)c1ccccc1O` the “activity change, negative = cytotoxic” value was 24.4%. With `COc1ccc(C(=O)c2ccccc2O)c(O)c1` the “activity change, negative = cytotoxic” value was 9.35%. For `C#C[C@]1(O)CC[C@H]2[C@@H]3CCc4cc(OC)ccc4[C@H]3CC[C@@]21C`, the “activity change, negative = cytotoxic” value was 13.2%. In the case of `OC1C(O)C(O)C(O)C(O)C1O` (stereo not given), the “activity change, negative = cytotoxic” value is reported as -24.9%. For `C/C=C/C=N/NC(=O)c1ccncc1`, the “activity change, negative = cytotoxic” value was 43.4%. For `CC(=O)NO`, the “activity change, negative = cytotoxic” value was -12.6%. With `C#C[C@]1(O)CC[C@H]2[C@@H]3CCC4=CC(=O)CC[C@@H]4[C@H]3CC[C@@]21CC` the “activity change, negative = cytotoxic” value was -16.4%. For `CCCCCCCCCCCCSCCOCCO`, the “activity change, negative = cytotoxic” value was 9.77%. For `CCOc1ccc(NC(C)=O)cc1`, the “activity change, negative = cytotoxic” value was -32.9%. With `NC(=O)n1c(O)c(C(=O)c2cccs2)c2cc(Cl)ccc21` the Potency was 26.6 µM (active). In the case of `CO[C@]12C[C@@H](COC(=O)c3cncc(Br)c3)CN(C)[C@@H]1Cc1cn(C)c3cccc2c13`, the “activity change, negative = cytotoxic” value is reported as 7.6%. For `NS(=O)(=O)c1ccc(Cl)c(S(N)(=O)=O)c1`, the “activity change, negative = cytotoxic” value was -23.6%. In the case of `CCC(Cc1c(I)cc(I)c(N)c1I)C(=O)O` (stereo not given), the “activity change, negative = cytotoxic” value is reported as -8.85%. For `CC(C)NCC(O)c1ccc2ccccc2c1` (stereo not given), the “activity change, negative = cytotoxic” value was 2.47%. With `Cc1cc(NS(=O)(=O)c2ccc(N)cc2)nc(C)n1` the “activity change, negative = cytotoxic” value was 0.0555%. For `CCOc1cc(OCC)c(C(=O)CCC(=O)O)cc1OCC`, the “activity change, negative = cytotoxic” value was 10.3%. With `CCCN(CCC)S(=O)(=O)c1ccc(C(=O)O)cc1` the “activity change, negative = cytotoxic” value was -2.5%. In the case of `Cc1ccc(-c2ncc(Cl)cc2-c2ccc(S(C)(=O)=O)cc2)cn1`, the “activity change, negative = cytotoxic” value is reported as 11.1%. For `NS(=O)(=O)Cc1noc2ccccc12`, the “activity change, negative = cytotoxic” value was -0.901%.
Potency is read from the fitted curve at half-maximal effect.
